Screening data (PubChem BioAssay)
Shown are actives, neighbours in structure and some others; about 2.5% of the full set was active somewhere.
Cruzain inh Det – inhibitors of Trypanosoma cruzi cruzain with detergent | P25779 | purified cruzain, Z-FR-AMC fluorescence, 0.01% Triton | Potency, µM, for inactives: max response, negative = inhibition, hits mostly inhibitors | 200,000 tested, 0.43% active;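 also: plate controls were neutral wells for no effect and buffer without enzyme for full effect; nearly all actives have a fitted effect of over 40% in size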
Target sequence (P25779 123-467 limits assumed): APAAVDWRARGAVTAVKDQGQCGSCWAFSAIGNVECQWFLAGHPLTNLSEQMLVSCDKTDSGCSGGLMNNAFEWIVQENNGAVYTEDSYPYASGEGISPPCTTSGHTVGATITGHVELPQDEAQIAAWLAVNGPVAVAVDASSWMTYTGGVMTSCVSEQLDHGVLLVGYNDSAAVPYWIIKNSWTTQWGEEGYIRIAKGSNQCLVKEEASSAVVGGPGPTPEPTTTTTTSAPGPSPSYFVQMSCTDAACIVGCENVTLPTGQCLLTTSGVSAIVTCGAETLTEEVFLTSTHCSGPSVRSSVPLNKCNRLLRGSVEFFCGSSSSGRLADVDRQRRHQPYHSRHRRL
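Purified cruzain (1.5 nM final) was preincubated with compounds for 15 min at room temperature in 100 mM sodium acetate pH 5.5, 5 mM DTT, 0.01% Triton X-100. Reaction started with 2 uM Z-FR-AMC; AMC fluorescence change over 60 s gave activity.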
Cruzain inh noDet – cruzain (T. cruzi) inhibition without detergent | P25779 | Potency, µM, for inactives: max response, negative = inhibition, most hits filed as inhibitors | 200,000 tested, 2.3% active | purified cruzain, Z-FR-AMC fluorescence, no detergent;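 also: plate controls were enzyme without inhibitor for no effect and buffer without enzyme for full effect; nearly all actives have a fitted effect of over 40% in size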
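Purified cruzain at 1.5 nM, pre-incubated 15 min with compound at room temperature in 100 mM sodium acetate pH 5.5, 5 mM DTT, 0.00005% Triton X-100. Reaction started with 2 uM Z-FR-AMC; AMC fluorescence increase over 60 s gives rate.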
The depositor's hits bear a star. Calls follow the shape of the dose curve; as a rule, active = well fitted curve in the direction sought with a large enough effect; inconclusive = small, poorly fitted or top-dose-only effect, or another doubt; inactive = no such curve, though single readings can be large; an effect the other way counts as inactive or inconclusive. Potency is read from the fitted curve at half-maximal effect.

For Cc1ccsc1/C=C1\Oc2cc(OCC(=O)c3ccccc3)ccc2C1=O the results were Cruzain inh Det -5.3% and Cruzain inh noDet 12.6µM*.
N#Cc1c(/N=C/c2ccco2)oc(-c2ccccc2)c1-c1ccccc1 was read as Cruzain inh Det -14.6% and Cruzain inh noDet -5.7%.
`Cc1ccc(C)c(Cn2c(SCC(=O)NCc3ccccc3)nc3ccccc32)c1` gave Cruzain inh Det 0.5% and Cruzain inh noDet 0.4%.
For CCOC(=O)CCc1c(C)c2ccc(OCc3ccc([N+](=O)[O-])cc3)cc2oc1=O the results were Cruzain inh Det 0.4% and Cruzain inh noDet 10µM*.
COc1ccc(Oc2ncc3ncc(=O)n(C)c3n2)cc1 was read as Cruzain inh Det 0.2% and Cruzain inh noDet -3.5%.
CCCCCCOc1ccc(/C=c2\s/c(=C(/C#N)C(=O)NCc3ccco3)n(-c3ccccc3)c2=O)cc1 was read as Cruzain inh Det -0.9% and Cruzain inh noDet 3.16µM*.
`CC(C)c1ccc(C2Sc3ccccc3NC3=C2C(=O)c2ccccc23)cc1` (centres undefined) gave Cruzain inh Det -3.9% and Cruzain inh noDet 10µM*.
`CCN(c1ccccc1)S(=O)(=O)c1ccc(NC(=O)c2nc(SC(C)C)ncc2Cl)cc1` gave Cruzain inh Det -4.2% and Cruzain inh noDet -27.2%.
CCOCCCn1c(SCC(=O)OCC)nc2c(sc3ccccc32)c1=O was read as Cruzain inh Det 1.4% and Cruzain inh noDet 10.4%.
For COc1cccc(NC(=O)Cn2c(=O)n(Cc3ccc(C(=O)NCc4ccc(C)cc4)cc3)c(=O)c3ccccc32)c1 the results were Cruzain inh Det -1.3% and Cruzain inh noDet 12.6µM*.
COc1ccc(C(C(=O)NC2CCCC2)N(C(=O)c2snc(-c3ccc(F)cc3)c2N)c2cccc(F)c2)cc1 (centres undefined) was read as Cruzain inh Det -0.7% and Cruzain inh noDet 10µM*.
For CC(=O)N1c2ccc(S(=O)(=O)N3CCCCCC3)cc2CC1C(=O)NCc1cccc(C)c1 (centres undefined) the results were Cruzain inh Det 1.2% and Cruzain inh noDet -4.3%.
`CC(C)CC(NC(=O)c1ccc(Cl)cc1)C(=O)OCC(=O)c1ccc2c(c1)NC(=O)CO2` (centres undefined) gave Cruzain inh Det -19.7% and Cruzain inh noDet 20µM*.
Screening CC(=O)O/C(=C1/C[C@H]2[C@@H]3CC=C4C[C@@H](OC(C)=O)CC[C@]4(C)[C@@H]3CC[C@]2(C)C1=O)C(F)(F)F returned Cruzain inh Det 1.7% and Cruzain inh noDet -1.5%.
Screening O=C(/C=C/c1cccs1)Nc1ccc(N2CCOCC2)c(S(=O)(=O)Nc2ccccc2Cl)c1 returned Cruzain inh Det -2.7% and Cruzain inh noDet 25.1µM*.
Screening Cc1ccc(S(=O)(=O)N[C@H](C(=O)O)C(C)C)cc1 returned Cruzain inh Det 3.5% and Cruzain inh noDet 6.8%.
For CCc1ccccc1Nc1nn2c(=O)c3ccc(C(=O)NCCC4=CCCCC4)cc3nc2s1 the results were Cruzain inh Det -4.2% and Cruzain inh noDet 25.1µM*.
For Cc1cc(OCc2ccc(C(=O)n3cccn3)o2)ccc1Cl the results were Cruzain inh Det 7.94µM* and Cruzain inh noDet inconclusive.
Screening COc1ccc(-c2sc(NC(C)=O)nc2-c2ccccc2)cc1 returned Cruzain inh Det -10.4% and Cruzain inh noDet 13.6%.
Cc1ccc(CN2C(=O)C(O)(c3c[nH]c4ccccc34)c3cc(Cl)ccc32)cc1 (centres undefined) was read as Cruzain inh Det -10.2% and Cruzain inh noDet -1.2%.
For O=c1c2c3c(sc2n(CCN2CCCC2)c(=O)n1Cc1ccco1)CCCCC3 the results were Cruzain inh Det 5.2% and Cruzain inh noDet inconclusive.
Cc1cc(C(=O)CN2C(=O)NC(c3ccccc3)(c3ccccc3)C2=O)c(C)n1Cc1ccco1 was read as Cruzain inh Det -2.1% and Cruzain inh noDet inconclusive.
`COc1cc(C2=N/C(=C\c3ccccc3)C(=O)O2)cc(OC)c1OC` gave Cruzain inh Det 2.7% and Cruzain inh noDet -8.3%.
`COc1ccc(C2C(C(=O)Nc3cccnc3)=C(C)Nc3nc(SCc4ccccc4)nn32)cc1` (centres undefined) gave Cruzain inh Det 1.6% and Cruzain inh noDet 9.3%.
Screening C=CCSc1nnc(NC(=O)COc2ccc3ccccc3c2)s1 returned Cruzain inh Det 4.3% and Cruzain inh noDet 12.6µM*.
For N#Cc1nc(-c2ccc(COc3ccccc3)o2)oc1NCc1ccccc1 the results were Cruzain inh Det -3.8% and Cruzain inh noDet -24.3%.
For Cc1ccccc1Nc1nc(-c2sc(NC(=O)c3ccccc3)nc2C)cs1 the results were Cruzain inh Det -4.8% and Cruzain inh noDet 12.6µM*.
`CCn1c2ccccc2c2cc(NC(=O)C3CCN(S(=O)(=O)c4cccs4)CC3)ccc21` gave Cruzain inh Det 1.8% and Cruzain inh noDet inconclusive.
For COC(=O)c1c(-c2cccs2)csc1NC(=O)COc1ccccc1 the results were Cruzain inh Det -15.9% and Cruzain inh noDet -20.3%.
`N#C/C(=C\c1cn(Cc2ccc(F)cc2)c2ccccc12)C(=O)NCc1ccco1` gave Cruzain inh Det -12.2% and Cruzain inh noDet inconclusive.
O=[N+]([O-])c1cccc(C(=S)N2CCN(c3ccccc3)CC2)c1 was read as Cruzain inh Det -13.6% and Cruzain inh noDet -21.7%.
For CC(C)(C)c1ccc(CSc2nc3c(c(=O)[nH]2)CCCC3)cc1 the results were Cruzain inh Det 2.5% and Cruzain inh noDet -13.2%.
For Cc1cc(C)c(NS(=O)(=O)c2ccc(-c3cnc(C4CC4)o3)cc2)c(C)c1 the results were Cruzain inh Det -9.3% and Cruzain inh noDet -13.2%.
`COc1ccc(NC(=O)c2ccc3c(c2)N(Cc2cccc(Cl)c2)C(=O)c2ccccc2S3=O)cc1Cl` (centres undefined) gave Cruzain inh Det -5.5% and Cruzain inh noDet inconclusive.
Screening O=C(CSc1nnc(-c2ccccc2)o1)n1c2c(c3ccccc31)CCCC2 returned Cruzain inh Det -0.1% and Cruzain inh noDet 25.1µM*.
`N#Cc1c(NC(=O)CSc2ncn(-c3ccccc3)n2)sc2c1CCCC2` gave Cruzain inh Det 2.3% and Cruzain inh noDet inconclusive.
Screening NS(=O)(=O)c1ccc(CCN2C(=O)/C(=C\c3ccc(Cl)cc3)SC2=S)cc1 returned Cruzain inh Det -2.0% and Cruzain inh noDet 25.1µM*.
`COc1ccc(-c2nc(C)sc2CC(=O)O)cc1` gave Cruzain inh Det 4.0% and Cruzain inh noDet 9.6%.
Screening Cc1ccc(C)c(NC(=O)CN(C)S(=O)(=O)c2cccc3nsnc23)c1 returned Cruzain inh Det -5.3% and Cruzain inh noDet 1.0%.
For CC(C)Cn1c(-c2ccco2)csc1=Nc1cccnc1 the results were Cruzain inh Det 15.8µM* and Cruzain inh noDet 12.6µM*.
For Cc1ccc(-n2ncc3c(Nc4ccc5c(c4)OCCO5)ncnc32)cc1C the results were Cruzain inh Det 1.6% and Cruzain inh noDet 7.5%.
O=C1CS(=O)(=O)C2(C(=O)N(Cc3ccccc3)c3ccccc32)N1c1ccccc1 (centres undefined) was read as Cruzain inh Det 0.9% and Cruzain inh noDet inconclusive.
Cc1ccc(C2C3=C(CCCC3=O)Nc3[nH]c(=S)[nH]c(=O)c32)cc1 (centres undefined) was read as Cruzain inh Det -20.1% and Cruzain inh noDet -25.8%.
For COc1ccccc1NS(=O)(=O)c1cc(NC(=O)c2ccncc2)ccc1N1CCOCC1 the results were Cruzain inh Det -4.1% and Cruzain inh noDet inconclusive.
`CCc1ccccc1NC(=O)CCNS(=O)(=O)c1ccc2c(c1)CCN2C(=O)C1CC1` gave Cruzain inh Det -0.7% and Cruzain inh noDet 11.2%.
